One may read the AC50 as the concentration at which the activity in the assay is half-maximal.

Where “and” joins values, the source holds several entries; their conditions need not be identical. Equal entries are not always repeated. Records with an inconclusive call do not appear. A structure can be active in one record and inactive in another. Calls of active or inactive are those of the source. Rule for the calls, unless noted: active = hit-call score of the fitted dose curve at least 0.9, where 1 is the maximum; inconclusive = response in the unintended direction; inactive = score below 0.9.

Among the data in PubChem BioAssay (EPA / NIEHS) are outcome and AC50 values, retold here.

Assay [1] in a line: STM_H9_OrnithineISnorm_perc: Stemina devTOX quickPredict H9 human embryonic stem cell (hESC)-based Assay for Ornithine (ORN) Metabolite Biomarker, Normalized (AID 2283712; active = hit-call score of the fitted dose curve at least 0.9, where 1 is the maximum; inactive = score below 0.9;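 note: ornithine released into spent medium during last day measured by mass spectrometry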). An outline of the steps:
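UPLC-HRMS readout: endogenous ornithine EIC area / 13C-ORN internal standard, then % of 0.1% DMSO median. H9 hESCs (pluripotent), 72h exposure, re-dosed with fresh media q24h; last 24-h spent media, deproteinized in 40% acetonitrile.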

Assay [2] is described as follows: STM_H9_CystineISnorm_perc: Stemina devTOX quickPredict H9 human embryonic stem cell (hESC)-based Assay for Cystine (CYSS) Metabolite Biomarker, Normalized (AID 2283713; active = hit-call score of the fitted dose curve at least 0.9, where 1 is the maximum; inactive = score below 0.9). An outline of the steps:
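UPLC-HRMS read-out: endogenous cystine peak area in spent medium, normalized to isotope-labeled internal standard and to median of 0.1% DMSO controls. Pluripotent H9 cells, 72h exposure, daily medium/compound replenishment; medium from last 24h sampled.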

The nature of assay [3]: STM_H9_OrnCyssISnorm_ratio: Stemina devTOX quickPredict H9 human embryonic stem cell (hESC)-based Assay for Ornithine (ORN):Cystine (CYSS) Ratio (AID 2283714). A digest of the protocol:
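UPLC-HRMS of spent media: ORN/CYSS ratio of internal-standard-normalized percentages, DMSO (0.1%) baseline. Pluripotent H9 hESCs, 72h exposure, daily re-dosing with fresh media; last 24h media collected.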

Assay [4] in a line: Tanguay_ZF_120hpf_ActivityScore_legacy: (Legacy) Oregon State University Tanguay Lab 120 Hour Post-fertilization zebrafish Assay Score for Activity (AID 2283742).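 For AC50: dechorionated Tropical 5D wild-type zebrafish embryos held singly per well.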 An outline of the steps: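 Dechorionated 5D embryos, one per well, static exposure 6–120 hpf, 28C, sealed and dark; final DMSO 0.64% (vol/vol). Brightfield binary scoring of mortality plus 18 endpoints; gain-of-signal fit versus DMSO baseline.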

The nature of assay [5]: ACEA_AR_agonist_AUC_viability: ACEA Biosciences xCELLigence Real-Time Cell Analysis on Androgen Receptor Agonism for Viability (AID 2283775).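 For AC50: viability read 80 hours after compound addition.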 A digest of the protocol:
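Viability endpoint from xCELLigence impedance in 22Rv1 prostate cells at 80 h. Eight-point series, 100 uM maximum final.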

A short description of assay [6]: ACEA_AR_antagonist_AUC_viability: ACEA Biosciences xCELLigence Real-Time Cell Analysis on Androgen Receptor Antagonism for Viability (AID 2283776).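 Note: area under impedance growth curve at 80 h after dosing as viability; hits lower the growth signal relative to DMSO meaning cytotoxicity.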 A digest of the protocol: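 22Rv1 human prostate cancer cells were seeded on electrode plates, monitored overnight, then exposed to eight 1:4 dilutions from 100 uM final. Impedance-based growth kinetics at 80 h gave an AUC viability endpoint normalized to DMSO.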

The nature of assay [7]: CEETOX_H295R_MTT_cell_viability: Viability Assessment in the CeeTox HT-H295R MTT Assay (AID 2283718; active = hit-call score of the fitted dose curve at least 0.9, where 1 is the maximum; inactive = score below 0.9;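 for AC50: curve fitted both ways so AC50 may mark viability loss or gain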). An outline of the steps: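 Human H295R adrenal cells, prestimulated 48 h with 10 uM forskolin, were exposed 48 h to chemicals in 0.1% DMSO. Viability was measured in the same wells by MTT (0.5 mg/ml, 4 h, 37 C), absorbance 570/650 nm, as percent of controls.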
The nature of assay [8]: ArunA_CellTiter_hNC: Viability Assessment in the ArunA Biomedical's Oris Neural Crest (hNC) Cell Migration Assay (AID 2283752). An outline of the steps:
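hNC cells (H9 ESC-derived), 60,000/well, Matrigel, LIF + bFGF medium; 16 h 37C attachment; 72 h compound in test medium; CellTiter Aqueous One read-out; loss-of-signal vs DMSO baseline.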

Assay [9] can be described thus: ArunA_CellTiter_hNP: Viability Assessment in the ArunA Biomedical's Oris Neural Crest (hNC) Cell Migration Assay (AID 2283753). An outline of the steps:
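Viability read with CellTiter 96 Aqueous One after 72 h chemical exposure of human hNP1 neuroprogenitors, which were plated on Matrigel in LIF/bFGF medium 16 h beforehand. Endpoint fitted in positive direction relative to DMSO.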

Assay [10] is described as follows: ArunA_Migration_hNP: ArunA Biomedical's Oris Neuroprogenitor (hNP) Cell Migration Assay (AID 2283754). An outline of the steps:
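Readout is calcein-AM fluorescence (ex494/em517) of cells migrating into the detection zone, relative to DMSO. hNP1 cells (H9-derived) grown on Matrigel behind stoppers 16 h, then stoppers pulled and chemical applied 72 h; cytochalasin D as control.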

Assay [11] can be described thus: ArunA_Migration_hNC: ArunA Biomedical's Oris Neural Crest (hNC) Cell Migration Assay (AID 2283755). An outline of the steps:
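Calcein-AM fluorescence (ex494 nm/em 517 nm) in the stopper-defined detection zone quantifies migration of hNC cells after 72 h chemical exposure; 60,000 cells/well plated on Matrigel with LIF and bFGF, 16 h pre-incubation. DMSO baseline.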

Assay [12] is described as follows: ArunA_NOG_NucleusCount: ArunA Biomedical's Neurite Outgrowth (NOG) Assay for Nucleus Count (AID 2283756). A digest of the protocol:
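Viable neuron count, from Hoechst nuclei passing size and intensity gates, imaged at 20x on differentiated H9-derived human neurons. Exposure lasted 48 h from seeding; activity was scored relative to DMSO.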

The nature of assay [13]: ArunA_NOG_NeuriteLength: ArunA Biomedical's Neurite Outgrowth (NOG) Assay for Neurite Length (AID 2283757). A digest of the protocol:
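Total neurite length per neuron, from traced βIII-tubulin-labelled processes longer than 10 um on viable Hoechst-gated cells, was scored as decrease from DMSO. Cells were hESC (H9)-derived neurons given 48 h chemical exposure immediately after seeding.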

A short description of assay [14]: ArunA_NOG_NeuritesPerNeuron: ArunA Biomedical's Neurite Outgrowth (NOG) Assay for Neurites Per Neuron (AID 2283758). An outline of the steps: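 Differentiated human H9-derived neurons exposed to chemicals for 48 h from seeding, then stained with Hoechst and βIII-tubulin/DyLight 488. Automated imaging counted neurites (processes >10 um) per valid neuron; loss of signal versus DMSO scored.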

The nature of assay [15]: ArunA_NOG_BranchPointsPerNeurite: ArunA Biomedical's Neurite Outgrowth (NOG) Assay for Branch Points Per Neurite (AID 2283759). An outline of the steps: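 Automated image analysis traced neurites (processes >10 um) from valid cell bodies after Hoechst and βIII-tubulin staining. hNN cells from H9 embryonic stem cells, 48 h exposure. Fitted bidirectionally against DMSO.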

Take `CCc1cc(C2=C(C(=O)O)N(c3ccccc3C(F)(F)F)S(=O)(=O)c3ccccc32)cc2c1OCO2`: the outcome in assay [1], in assay [2], in assay [3], in [4] and in assay [5] was inactive. Besides, the AC50 in [6] was 25 µM (active).
Consider `O=C(O)c1cccnc1`, for which the outcome in assay [1], in assay [2], in assay [3], in assay [4], in assay [5] and in assay [6] was inactive.
Take `Cc1cc(Cc2ccc(N)c(C)c2)ccc1N`: the outcome in assay [1], in [2], in assay [3], in [7], in assay [4] and in [5] was inactive. Further, in assay [6], the outcome was inactive.
With `Cc1ccc(C(C)(C)C)c(O)c1`, the outcome in assay [1], in assay [2], in assay [4], in assay [5] and in assay [6] was inactive. In assay [3], the AC50 was 15 µM (active).
`O=C(O)CN(CC(=O)O)CC(=O)O`: the outcome in [1], in assay [7], in [4], in [5] and in assay [6] was inactive. Besides, the AC50 in assay [2] is 14.8 µM (active); in assay [3], 13 µM (active).
As for `CC(=O)[C@@]1(O)CC[C@H]2[C@@H]3CCC4=CC(=O)CC[C@]4(C)[C@H]3CC[C@@]21C`, the concentration at half-maximal activity (AC50) was 62 µM (active) in [1], 80 µM (active) in [2] and 73.4 µM (active) in assay [3]. Moreover, the outcome in [7], in assay [4] and in [6] was inactive.
With `Nc1nc(Cl)nc2c1ncn2[C@H]1C[C@H](O)[C@@H](CO)O1`, the half-maximal activity concentration (AC50) in [1] is 0.35 µM (active); in [2], 0.348 µM (active); in [3], 0.621 µM (active); in assay [7], 0.109 µM (active); in assay [8] it was 0.354 µM (active); in [9], 0.345 µM (active). Moreover, the concentration at half-maximal activity (AC50) in [10] was 289 nM (active) and 52.1 nM (active); in [11] it was 120 nM (active) and 32 nM (active); in assay [12] it was 1.81 µM (active); in assay [13], 1.74 µM (active); in assay [14], 1.58 µM (active); in assay [15], 3.41 µM (active). Besides, the AC50 is 1.98 µM (active) in [5] and 1.45 µM (active) in assay [6]. Further, the outcome in assay [4] and in assay [8] was inactive.
For `N[C@@H](Cc1c[nH]c2ccccc12)C(=O)O`, the result in [1], in [2], in assay [4] and in [5] was inactive. For the same compound, the AC50 in [6] is 9.92 µM (active).
As to `O=Cc1ccccc1C=O`, the result in assay [1] and in [2] was inactive. The figures for the concentration at half-maximal activity (AC50) in [4], in assay [5] and in [6] were 3.08 µM (active), 79.2 µM (active) and 78.7 µM (active), respectively.
As for `CCCC[C@H]1CN(CC2CCOCC2)C(=O)OC12CCN(C1(C)CCN(C(=O)c3c(C)ncnc3C)CC1)CC2`, the result in assay [1], in [2], in [3], in assay [4], in [5] and in assay [6] was inactive.
Consider `O=C1O[C@H]([C@H](O)CO)C(O)=C1O`, for which the compound was called inactive in assay [4] and in assay [5].
In the case of `Cc1c(C)c2c(c(C)c1O)CCC(C)(COc1ccc(CC3SC(=O)NC3=O)cc1)O2` (stereo unspecified), the AC50 in assay [7] is 0.0321 µM (active); in [5], 50 µM (active); in [6], 50 µM (active). For the same compound, in [4], the call was inactive.
